In PubChem BioAssay (NCI) one finds growth data, which are given here for 8 compounds.

About 83,000 compounds went through this panel and 20% of them were active in at least one assay; those are over-represented in the sample as a whole.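 Percent growth is the endpoint: 0 to 100 indicates growth inhibition (40 means 60% inhibition), 0 means no net growth, and negative values indicate cell death.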 Values without a mark were called inactive. Active and inactive are the calls of the source. The calls were made as follows: active = growth percent below 10; inactive = the rest.

What all share (test): NCI-60 one-dose screen, 48 h (100 = growth as untreated, 0 = no growth, -100 = all killed)
Conditions in all cases: 10 µM unless noted

Test [1] deals with SR leukemia.
For test [2], the system named is RPMI-8226 leukemia.
Test [3] relates to OVCAR-8 ovarian.
The test system of test [4] is OVCAR-5 ovarian.
The test system of test [5] is OVCAR-4 ovarian.
The subject of test [6] is SK-OV-3 ovarian.
Test [7] relates to IGROV1 ovarian.
The test system of test [8] is OVCAR-3 ovarian.
Test [9] has as its system HS 578T breast.
The test system of test [10] is NCI/ADR-RES ovarian.
In test [11] the test system is T-47D breast.
Test [12] has as its system BT-549 breast.
Test [13] relates to MDA-MB-435 melanoma.
In test [14] the test system is SW-620 colon.
The subject of test [15] is MCF7 breast.
Test [16] concerns HCT-116 colon.
The subject of test [17] is HCC-2998 colon.
In test [18] the test system is KM12 colon.

Consider `O=C(CSc1nc2ccccc2c(=O)n1-c1ccc(Cl)c(Cl)c1)Nc1ccc(S(=O)(=O)Nc2ccc(Cl)nn2)cc1`, for which the growth was 108% in test [1]; 106% in [2]; 94% in test [3]; 91.1% in [4]; 97.7% in test [5]; 88.8% in test [6]. In addition, the growth in test [7] was 95.8%; in test [8] it was 106%; in test [9], 91.2%; in test [10], 99.8%; in test [11], 85.9%; in test [12], 94.4%. The growth is 97.8% in [13]; 89.7% in test [14]; 95.6% in [15]; 92% in [16]; 95.1% in test [17]; 102% in test [18].
For the compound `CCCCN1C(=O)/C(=c2\sc3n(c2=O)C2C(NN=3)N(CC)C(=O)N2CC)c2cc(C)ccc21` (centres undefined), the growth in [1] was 64.1%; in test [2], 99.8%; in test [3] it was 93%; in test [4] it was 96.1%; in [5], 97.2%; in test [6], 108%. Moreover, the growth in test [7] is 88.4%; in test [8], 102%; in [9] it was 89.7%; in test [10], 81.9%; in test [11], 93.8%; in test [12] it was 96.3%. Also, the growth is 84.5% in test [13]; 95.1% in test [14]; 80% in [15]; 85.3% in [16]; 109% in test [17]; 94.1% in [18].
As to `CC(=O)OC[C@@]12Oc3c(cccc3-c3ccc(O)c4c3O[C@]3(COC(C)=O)C(=C4O)C(=O)C[C@H](C)[C@@H]3OC(C)=O)C(O)=C1C(=O)C[C@H](C)[C@@H]2OC(C)=O`, the growth in test [1] was -7.02% (active); in test [2], -27.1% (active); in test [3] it was 15%; in test [4] it was 27.6%; in test [5], 5.47% (active); in test [6] it was -1.41% (active). The growth is 26.9% in [7]; 11.6% in test [8]; -13.6% (active) in test [9]; 24.7% in test [10]; 4.37% (active) in [11]; -1.88% (active) in test [12]. In addition, the growth in test [13] was 13%; in test [14] it was 17.8%; in test [15], 5.84% (active); in [16], 10.8%; in test [17] it was 23.7%; in test [18], 8.74% (active).
For `C#CCN(C)CCCOc1ccc(NCc2ccc(C(=O)NO)cc2)cc1Cl`, the growth is 15.7% in [1]; 9.94% (active) in test [2]; 14.7% in test [3]; 23.4% in test [4]; 31.3% in test [5]; -4.09% (active) in test [6]. Also, the growth is 15.6% in test [7]; 24.3% in test [8]; 25% in [9]; 7.57% (active) in test [10]; 0.446% (active) in [11]; 75.4% in [12]. Further, the growth is 9.64% (active) in test [13]; 12.2% in test [14]; 18% in test [15]; 10.7% in test [16]; 32.7% in test [17]; 24.2% in test [18].
Turning to `COc1ccc(/C=N/NC(=O)CSc2nc(-c3cnccn3)cc(-c3cccs3)c2C#N)cc1OC`, the growth in [1] was 81.8%; in [2], 70.5%; in [3], 84.7%; in test [4], 104%; in test [5], 97.6%; in test [6], 120%. In addition, the growth in test [7] is 104%; in test [8], 99%; in test [9], 69.8%; in [10] it was 96.6%; in test [11], 93.9%; in test [12], 38%. Further, the growth was 78.9% in [13]; 60.8% in test [14]; 53.7% in test [15]; 55.4% in test [16]; 47.3% in test [17]; 51.4% in [18].
Take `O=C(CCCCCCNC(=O)C(O)(O)C(F)(F)F)Nc1nc2ccccc2s1`: the growth in [1] was 16.7%; in test [2], 13.5%; in test [3], 8.26% (active); in test [4], 1.89% (active); in test [5] it was 35.9%; in test [6], -26.3% (active). The growth in test [7] was -3.25% (active); in [8], -38.8% (active); in test [9], 12.5%; in test [10], 1.87% (active); in test [11] it was 12.1%; in [12] it was 13%. The growth in test [13] was 4.88% (active); in [14], 4.75% (active); in test [15], 9.8% (active); in [16], 2.81% (active); in test [17], -39.8% (active); in [18], 7.52% (active).
Consider `O=S(=O)(NCCCNc1nccc(-c2[nH]c(-c3ccccc3)nc2-c2ccc(F)c(O)c2)n1)c1cccc2ccccc12`, for which the growth was 28.6% in test [1]; 4.6% (active) in [2]; 54.3% in test [3]; 146% in [4]; 81.9% in [5]; 103% in test [6]. The growth is 58.3% in test [7]; 88.4% in test [8]; 40.7% in test [9]; 91.1% in test [10]; 51.3% in test [11]; 69.2% in [12]. Further, the growth in test [13] was 36.9%; in test [14] it was 68.9%; in [15], 44.9%; in [16], 34.6%; in test [17], 99%; in test [18], 55.7%.
`CCCCCN1C(=O)/C(=c2\sc3n(c2=O)C2C(NN=3)N(CC)C(=O)N2CC)c2cccc(C)c21` (centres undefined): the growth was 13.6% in test [1]; 39.1% in test [2]; 73.3% in [3]; 72.4% in test [4]; 52.1% in test [5]; 89.3% in [6]. For the same compound, the growth was 44.8% in test [7]; 32.9% in test [8]; 34.3% in test [9]; 30.7% in [10]; 44% in [11]; 68% in [12]. In addition, the growth in test [13] was -13.6% (active); in test [14], 43.5%; in test [15] it was 18.2%; in [16], 32.3%; in test [17], 86%; in test [18], 26.6%.
